Bst PK mod – Pyruvate Kinase; purified pyruvate kinase, luminescence ATP production; ribose 5-phosphate activator present at AC10; Potency, µM; actives 1.2% (n = 51,000); in the data active = potency below about 11 µM; inconclusive = mostly about 12 µM to 25 µM;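 the screen sought inhibitors and activators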;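 also: scaled between full activation by ribose 5 phosphate and full inhibition by luteolin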
Tau filament bind – qHTS Assay for Tau Filament Binding; recombinant tau filaments, thioflavin S fluorescence, 15 h; filaments grown with octadecylsulfate alongside compound; Potency, µM (top dose mostly 57.1 µM), without a hit: at the highest dose activity change, negative = inhibition; Microtubule-associated protein tau (Homo sapiens), P10636; actives 2% (n = 71,000);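 also: actives lower thioflavin S fluorescence by blocking filaments or displacing dye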
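Quantitative HTS: thioflavine S signal from ODS-induced tau filaments, excited at 450 nm, emission 510 nm. Conditions: 1 uM tau, 30 uM ODS, 15 h at 37 C, pH 7.4.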
ERK AVP block – qHTS Assay for Inhibitors of the ERK Signaling Pathway using a Homogeneous Screening Assay; HEK293-V1b, vasopressin-stimulated pERK AlphaScreen; Potency, µM (top dose mostly 57.5 µM), inactives show at the top dose activity, negative = inhibition, hits mostly inhibitors; actives 0.99% (n = 72,000); AID 995, 2007; also: nearly all actives have a fitted effect of over 55% in size
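HEK293 cells stably expressing V1b receptor, seeded overnight in 1% FBS, were treated with compounds for 30 min at 37C, then stimulated 5 min with 25 nM vasopressin; phospho-ERK read by AlphaScreen SureFire after lysis.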
Luciferase inh – qHTS Assay for Inhibitors of Firefly Luciferase; Luciferin 4-monooxygenase (Photinus pyralis), P08659; purified firefly luciferase, luminescence, 8 min; Potency, µM (doses to about 57.1 µM), for the others: top-dose activity change, negative = inhibition, actives largely listed as inhibitors; actives 2.2% (n = 72,000); AID 411, 2009; also: nearly all actives have a fitted effect of over 40% in size
Target sequence (P08659 whole entry, looked up): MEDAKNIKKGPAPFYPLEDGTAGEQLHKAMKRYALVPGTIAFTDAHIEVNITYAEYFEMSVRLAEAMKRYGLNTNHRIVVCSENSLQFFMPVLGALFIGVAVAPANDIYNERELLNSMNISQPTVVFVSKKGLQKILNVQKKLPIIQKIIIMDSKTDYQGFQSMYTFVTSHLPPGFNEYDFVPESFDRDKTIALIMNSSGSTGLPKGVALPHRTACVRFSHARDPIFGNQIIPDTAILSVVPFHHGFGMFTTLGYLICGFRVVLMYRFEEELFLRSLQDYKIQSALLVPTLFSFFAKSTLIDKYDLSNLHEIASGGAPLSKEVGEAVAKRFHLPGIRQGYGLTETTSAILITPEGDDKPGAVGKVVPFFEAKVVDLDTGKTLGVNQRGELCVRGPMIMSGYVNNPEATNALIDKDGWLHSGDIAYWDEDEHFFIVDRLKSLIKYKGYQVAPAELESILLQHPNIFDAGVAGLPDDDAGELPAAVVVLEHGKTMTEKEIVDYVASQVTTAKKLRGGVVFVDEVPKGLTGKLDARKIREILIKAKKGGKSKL
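Luminescence read-out after 8 min at room temperature; enzyme reaction used luciferin plus 10 uM ATP (linear range) in imidazole buffer pH 7.2 with KCl, MgCl2, Tween 20 and BSA. Each sample was run as a titration.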
ALOX15 inhib – qHTS Assay for Inhibitors of 15-hLO (15-human lipoxygenase); Polyunsaturated fatty acid lipoxygenase ALOX15 (Homo sapiens), P16050; purified 15hLO-1, xylenol orange hydroperoxide absorbance; Potency, µM (highest dose often 57.1 µM), for inactives: top-dose activity change, negative = inhibition, actives largely listed as inhibitors; actives 1.4% (n = 74,000); AID 887, 2007; also: nearly all actives have a fitted effect of over 55% in size
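40 nM 15hLO-1 + cpd, 15 min RT; start w/ 50 uM AA (final), 6 min RT; stop/detect w/ 200 uM XO + 300 uM Fe(II) in 50 mM H2SO4, 30 min; A573/A405. Buffer 25 mM Hepes pH 7.5, 0.01% Triton X-100. No-enzyme wells as negative control.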
DNA Pol III inh – qHTS Assay for Inhibitors of DNA Polymerase III Holoenzyme System. reconstituted DNA polymerase III holoenzyme replication, biochemical. Potency, µM (doses to about 57.1 µM), for inactives: at the highest dose activity change, negative = inhibition. actives 0.25% (n = 71,000). AID 603, 2007
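Reconstituted *E. coli* holoenzyme (0.35 nM Pol III, 1 nM beta, 154 nM SSB, 2 nM primase) was preincubated with compound for 15 min at RT. Synthesis on 1.4 nM ssM13Gori ran 35 min, then was stopped with PicoGreen/EDTA and read as dsDNA fluorescence.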
Starred values were filed as active, the others as inactive; i = inactive; u = inconclusive; x = no result shown; ! = not confirmed by another sample; [ ] = remark or other dose. Compounds with a hit are over-represented: about 6% of the library has one in this group of screens. Unless noted, calls follow the shape of the dose curve; as a rule, active = well fitted curve in the direction sought with a large enough effect; inconclusive = small, poorly fitted or top-dose-only effect, or another doubt; inactive = no such curve, though single readings can be large; an effect the other way counts as inactive or inconclusive. Unless noted, % is scaled to controls: 0 for no effect and ±100 for the full control effect; potency is read from the fitted curve at half-maximal effect.

SMILES | Bst PK mod | Tau filament bind | ERK AVP block | Luciferase inh | ALOX15 inhib | DNA Pol III inh
COC(=O)c1ccc2c(c1)NC(=O)C1CCCN21 (configuration not stated) | x | -21% | -26% | -13% | 7.9µM* | -16%
COc1ncc2nc(-c3cc(F)cc(F)c3)c(=O)n(C)c2n1 | x | 2% | -12% | 0%[11.4 µM] | -5% | -7%
N/N=C1/CC(=O)NC(=O)N1 | x | 2%[11.4 µM] | -13%[11.5 µM] | 3%[11.4 µM] | 5%[11.4 µM] | 3%[11.4 µM]
COC(=O)c1cc(NCc2cccs2)ccc1N1CCOCC1 | >57 | -13% | 6% | -1% | 20µM* | -5%
O=C1CC(c2ccc3c(c2)OCO3)Sc2nc3ccccc3n21 (configuration not stated) | 4.5* | 1% | 20% | 4µM* | -1% | -8%
N#CC(=C(/N)Sc1ccccc1N)/C(C#N)=C(/N)Sc1ccccc1N | x | u | 0.2µM* | 1% | 13µM*! | 1%
CCOC(=O)Cc1csc(NC(=O)CSc2ncnc3c2cnn3-c2ccc(OC)cc2)n1 | >57 | -5% | 5µM* | -25% | -19% | 2%
CN(C)c1ncc2nc(-c3cc(F)cc(F)c3)c(=O)n(Cc3cccs3)c2n1 | x | -4% | 13% | -2%[11.4 µM] | 7.9µM* | -2%
Cc1ccc(-n2nnnc2SCC(=O)NCCC2=CCCCC2)c(C)c1 | >57 | -6% | 13% | -1% | 32µM* | 1%
Cc1noc(C)c1-c1cncnc1N(C)Cc1ccco1 | x | 4% | 4% | 1%[2.29 µM] | 18% | -10%
C/C(=N\O)c1c(C)c2ccccc2n1C | >11 | x | x | 2%[25.5 µM] | x | x
COc1ccc(-c2nc(C#N)c(NCc3ccccc3Cl)o2)cc1 | >57 | 145% | u | -4% | -29% | 4%
O=C(Nc1cccc(-c2nc3ncccc3o2)c1)c1cc2ccccc2o1 | x | i | -9% | 16µM* | -17% | -4%
Cc1noc(C)c1C(=O)N1CCC2(CC1)CN(c1ccccn1)C2 | x | -15% | 6% | -2%[11.4 µM] | 11% | -6%
COc1cc(C2c3c(oc4ccc(Cl)cc4c3=O)C(=O)N2Cc2ccco2)cc(OC)c1OC (configuration not stated) | >57 | -8% | -1% | 4% | 10% | 1%
CCCSc1nnc2n(C)c(=O)c3c4c(sc3n12)CCC4 | 4.7* | x | x | -1%[25.5 µM] | x | x
CCNc1nc(NCC)n2c(SCc3nc4ccccc4c(=O)[nH]3)nnc2n1 | 7* | 6% | -25% | 0% | 0% | -10%
CN1CCN(C2=C(Cl)C(=O)N(C3CCCCC3)C2=O)CC1 | >57 | 16µM* | -24% | 1% | -14% | -2%
O=C(/C=C/Nc1cccc(O)c1)c1ccccc1 | x | -5% | u | 2µM* | 13µM* | -4%
CCC/C=C(\CCC)C(NS(=O)(=O)c1cccs1)c1ccc(C(=O)OC)cc1 (configuration not stated) | x | -4% | 17% | x | x | -10%
Nc1nc2c(c(=O)[nH]1)N=C(CNc1ccc(C(=O)NC(CCC(=O)O)C(=O)O)cc1)CN2 (configuration not stated) | x | x | 19% | x | -20%[25.6 µM] | x
Nc1nc(-c2cc(-c3cccc4ccccc34)nc(N)n2)cc(-c2cccc3ccccc23)n1 | x | 6%[11.4 µM] | 5%[11.5 µM] | 1%[11.4 µM] | 8%[11.4 µM] | -4%[11.4 µM]
CCNc1ncc2nc(-c3cccs3)c(=O)n(Cc3cccs3)c2n1 | x | i | 3% | 2%[11.4 µM] | -11% | -1%
CCOC(=O)C1=C(c2ccccc2)NC(=O)NC1c1ccc(OCC#N)c(OC)c1 (configuration not stated) | >57 | 16% | -5% | -1% | -1% | -3%
C=CCOc1c(CNc2nccs2)cccc1OCC | u | 0% | 2% | 13µM* | -1% | -1%
SMILES | Bst PK mod | Tau filament bind | ERK AVP block | Luciferase inh | ALOX15 inhib | DNA Pol III inh
CC(C)(c1cc(Br)c(OCC(Br)CBr)c(Br)c1)c1cc(Br)c(OCC(Br)CBr)c(Br)c1 (configuration not stated) | x | 27% | 16% | x | 1% | -5%
C[C@@](N)(Cc1ccc(O)c(O)c1)C(=O)O | x | -7%[25.6 µM] | u | -4%[25.5 µM] | u | 13µM*!
Nc1ccn([C@H]2CC[C@H](CO)O2)c(=O)n1 | x | -1% | x | 0% | x | -4%
COc1nc(Nc2cccc(C)c2)nc(N2CCCCC2)n1 | >57 | 7% | 4% | 0% | 4µM* | -2%
COc1ccc(-c2cc(C(=O)NCCN3CCOCC3)c3ccccc3n2)cc1 | i | -4% | -26% | u | -7% | -1%
COc1ccc(CCNc2oc(COc3ccc(Br)cc3)nc2C#N)cc1OC | x | 72% | 20µM* | -6% | -14% | 0%
Cc1nnc(NCc2ccco2)c2ccccc12 | >57 | -6% | 19% | 0% | 5% | -9%
O=S(=O)(c1ccccc1Cl)N1CCC(O)(c2ccc3c(c2)OCO3)CC1 | i | -3% | 32µM* | 1% | -22% | 1%
CC(=O)OCC1OC(C#Cc2ccccc2)C=CC1OC(C)=O (configuration not stated) | x | x | 26%[11.5 µM] | x | -2%[11.4 µM] | x
Cc1nc(N)sc1-c1csc(N(C)c2ccc(O)cc2)n1 | i | u | u | 13µM* | -19% | 2%
COc1ccc2nc(NCCO)[nH]c2c1 | >57 | 4% | 14% | -1% | 7% | 4%
CCCCCCCC[N+](CCCCCCCC)(CCCCCCCC)CCCCCCCC | x | 400% | -21% | x | 20µM* | -28%
Cc1[nH]n(-c2ccccc2)c(=O)c1-c1ccccc1 | x | -4% | -27% | 0% | 4µM* | -4%
COc1cc(/C=C/C(=O)N2CCCCC2=O)cc(OC)c1OC | x | x | 0% | x | 4%[25.6 µM] | x
CC(=O)Nc1ccc(-c2cc3ccccc3o2)cc1 | u | x | x | 4µM* | x | x
O=C(Nc1ccc2c(c1)OCO2)C1COc2ccccc2O1 (configuration not stated) | x | 13µM* | -22% | -21% | -4% | 2%
CC(C)=NOC[C@@H](O)[C@@H]1O[C@@H]2OC(C)(C)O[C@@H]2[C@H]1O | x | x | 2%[11.5 µM] | 1%[11.4 µM] | 5%[11.4 µM] | x
Cc1cc(C(=O)CNCc2ccco2)c(C)n1-c1ccc(F)cc1 | x | 6% | -8% | 25µM* | u | 2%
O=C(NC1=NCCS1)C1COc2ccccc2O1 (configuration not stated) | 4.3* | -4% | -9% | 2µM* | -7% | -3%
C(=N\c1c(-c2ccccc2)nc2n1CCS2)/c1ccccc1 | x | u | 20µM* | -13% | -26% | 4%

Assay outcomes: PubChem BioAssay, National Center for Advancing Translational Sciences (NCATS)
